Tau FP inhib = blocks human tau fibril formation measured by polarization | P10636 | K18 P301L tau heparin fibrillization, Alexa594 FP, 6 h | Potency, µM (highest dose often 57.7 µM), usual class: inhibitors | 280,000 compounds, 0.39% hits | AID 1468; further: nearly all actives have a fitted effect of over 55% in size
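Human K18 P301L fragment (15 uM unlabeled plus 0.24 uM Alexa 594-labeled) in 100 mM sodium acetate pH 7 with compound, aggregation induced by 20 uM heparin for 6 hr at 37 C. ThT (30 uM) added for 1 hr, then Alexa 594 FP read.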
Tau fluor cs = counter-screen for tau fibril formation inhibitors | tau K18 P301L Alexa594 fluorescence, heparin fibrillization | 280,000 compounds, 0.93% hits | Potency, µM (highest dose often 57.7 µM); further: nearly all actives have a fitted effect of over 55% in size
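Human tau K18 P301L (15 uM unlabeled, 0.24 uM Alexa 594-labeled) in 100 mM sodium acetate pH 7 with 20 uM heparin, 6 hr at 37 C. ThT 30 uM added, 1 hr ambient; Alexa 594 FP and total fluorescence read at 555/632 nm.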
Tau ThT inhib = blocks human tau fibril formation measured by thioflavin T; P10636; recombinant tau K18 P301L (four-repeat tau fragment), heparin-induced fibrillization, ThT fluorescence; Potency, µM (highest dose often 57.4 µM), usual class: inhibitors; 270,000 compounds, 2.1% hits; AID 1460; further: nearly all actives have a fitted effect of over 55% in size
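Aggregation was driven by heparin (20 uM final) acting on recombinant tau […] bearing P301L in 100 mM sodium acetate pH 7; fibrils were detected with Thioflavin T.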
USP1-UAF1 inh = inhibitors of human USP1/UAF1 deubiquitinase; O94782; recombinant USP1/UAF1, Ub-Rhodamine cleavage fluorescence; Potency, µM (titrated, usually from 57.1 µM), most hits filed as inhibitors; 390,000 compounds, 0.23% hits; AID 743255; further: nearly all actives have a fitted effect of over 60% in size
Target sequence (O94782 whole entry, looked up): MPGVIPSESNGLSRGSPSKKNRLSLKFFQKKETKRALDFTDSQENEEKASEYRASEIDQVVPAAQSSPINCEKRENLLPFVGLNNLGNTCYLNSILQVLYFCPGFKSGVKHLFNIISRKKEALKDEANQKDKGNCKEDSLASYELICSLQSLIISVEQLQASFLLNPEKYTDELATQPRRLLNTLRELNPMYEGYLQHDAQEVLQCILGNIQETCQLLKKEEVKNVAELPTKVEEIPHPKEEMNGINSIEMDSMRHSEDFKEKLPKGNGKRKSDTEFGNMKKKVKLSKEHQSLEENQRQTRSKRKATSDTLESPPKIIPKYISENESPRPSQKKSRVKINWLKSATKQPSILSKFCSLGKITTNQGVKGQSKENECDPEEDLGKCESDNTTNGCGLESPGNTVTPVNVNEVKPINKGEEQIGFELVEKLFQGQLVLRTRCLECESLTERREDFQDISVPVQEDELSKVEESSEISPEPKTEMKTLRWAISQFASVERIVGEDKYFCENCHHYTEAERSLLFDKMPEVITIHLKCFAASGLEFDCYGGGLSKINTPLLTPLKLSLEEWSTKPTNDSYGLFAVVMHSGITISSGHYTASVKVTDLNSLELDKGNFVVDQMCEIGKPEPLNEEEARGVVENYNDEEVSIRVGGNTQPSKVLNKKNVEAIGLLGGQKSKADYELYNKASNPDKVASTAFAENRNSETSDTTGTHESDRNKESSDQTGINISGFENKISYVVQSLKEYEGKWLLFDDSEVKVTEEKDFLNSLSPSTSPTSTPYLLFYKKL
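High-throughput fluorogenic screen: 1nM USP1/UAF1 complex, Ub-Rho substrate 150nM final, 50mM HEPES pH 7.8 with 0.5mM EDTA, 0.1 mg/ml BSA, 1mM TCEP and 0.01% Tween-20.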
Coupling enz = inhibits coupling enzyme system, counter-screen for aldolase hits; coupling enzyme system counterscreen, AmpLite Red fluorescence; activity change, negative = inhibition, % at 58.2 µM, hits read low; 290,000 compounds, 0.67% hits; in the data active means activity change below about -30%
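Final compound at 57.5 uM, incubated 10 min at RT with coupling enzyme reagent (glyceraldehyde-3-phosphate), then 20 min with substrate and AmpLite Red detection. Fluorescence read at 525/598 nm; tests interference with the coupling assay, not aldolase inhibition.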
Of the large screens only hits and unclear results are named; the others gave an inactive call; [ ] = another dose, or the depositor's remark. Compounds with a hit are over-represented: about 2.3% of the library has one in this group of screens. Unless noted, the call rests on the fitted dose curve; in most records, active means well fitted curve in the direction sought with a large enough effect; inconclusive means small, poorly fitted or top-dose-only effect, or another doubt; inactive means no such curve, though single readings can be large; an effect the other way counts as inactive or inconclusive.

O=C(Cc1ccc(NC(=O)N2CCCCc3ccccc32)cc1)Nc1ccccc1Br	none (no result: Coupling enz)
Cc1cc(C)c2[nH]c(=O)c(C(c3nnnn3CC3CCCO3)N3CCCC(C)C3)cc2c1 (stereo not drawn)	Tau FP inhib inconclusive, Tau ThT inhib 32µM
COc1ccc(C2/C=C\CN(C(=O)c3ccc(C)cc3)C(C)C(=O)N2Cc2ccc(F)cc2)cc1 (stereo not drawn)	none (no result: Tau FP inhib, Tau fluor cs, Tau ThT inhib, USP1-UAF1 inh)
O=C1C(Nc2ccccc2)=C(N2CCCCC2)C(=O)c2ccccc21	Tau FP inhib inconclusive, Tau ThT inhib 18µM, USP1-UAF1 inh 25µM, Coupling enz -50
CC(=O)Oc1cc2c(C(C)=O)coc2c2ccccc12	none
Cc1ccc(C)n1-c1ccccc1N	Coupling enz -55.9 (no result: USP1-UAF1 inh)
CC(=O)Nc1sc(N/N=C/c2ccc(N(C)C)cc2)nc1-c1ccc(C)cc1	Tau fluor cs 32µM[quencher], Tau ThT inhib 16µM
O=C(CNC(=O)C1COc2ccccc2O1)N/N=C\c1ccc(Br)cc1 (stereo not drawn)	none (no result: Tau FP inhib, Tau fluor cs, Tau ThT inhib)
COc1ccc(N/N=C(\C#N)C(=N)N2CCCCC2)cc1	Tau ThT inhib inconclusive
CCOC(=O)/C(C#N)=C1/C(=O)N(Cc2ccccc2)c2ccccc21	Tau ThT inhib inconclusive, Coupling enz -37.8
CC(/C=C1\SC(=S)N(NC(=O)c2ccccc2C)C1=O)=C\c1ccccc1	Tau fluor cs inconclusive, Tau ThT inhib 4µM
COc1ccc(NC(=O)c2sc3nc4n(c(=O)c3c2C)CCC4)c(OC)c1	none (no result: Coupling enz)
Cc1ccc(NC(=S)NNc2ccc([N+](=O)[O-])cc2S(=O)(=O)Nc2ccccc2C(=O)O)cc1C	Tau FP inhib inconclusive, Tau fluor cs inconclusive, Tau ThT inhib 7.94µM
N=C1Sc2ccccc2C2=NCCCN12	Tau FP inhib 14µM, Tau ThT inhib 7.1µM (no result: USP1-UAF1 inh, Coupling enz)
O=S(=O)(Nc1ccccc1)c1cccc2nsnc12	none (no result: Tau FP inhib, Tau fluor cs, Tau ThT inhib)
O=C(CSc1ncc(-c2ccccc2)[nH]1)Nc1cccc(Br)c1	Tau FP inhib inconclusive, Tau fluor cs 16µM[quencher], Tau ThT inhib inconclusive (no result: Coupling enz)
CN(C)CCNC(=O)CN1C(=O)COc2ccc(S(=O)(=O)N3CCCC3)cc21	none (no result: Coupling enz)
Cc1ccc(-c2nnc(Nc3ccc(C(N)=O)cc3)c3ccccc23)cc1S(=O)(=O)N1CCCCC1	Tau FP inhib 28µM, Tau fluor cs inconclusive (no result: Coupling enz)
COCCN1CCc2nc(SCC(=O)Nc3ccc(Br)cc3)[nH]c(=O)c2C1	none (no result: Coupling enz)
Cc1ccc2cc(C(c3nnnn3Cc3ccccc3)N3CCc4ccccc43)c(=O)[nH]c2c1 (stereo not drawn)	Tau ThT inhib inconclusive
Cc1ccc(CNC(=O)c2sc3nc(-c4ccc(F)cc4)ccc3c2N)cc1	Tau fluor cs inconclusive, Tau ThT inhib inconclusive (no result: Coupling enz)
O=C(N/N=C/c1ccc(Cl)cc1)c1cc(-c2cccnc2)nc2ccccc12	Tau FP inhib inconclusive
O=c1c2cc(N3CCOCC3)ccc2[nH]c(=S)n1CCCN1CCCCC1	Coupling enz -38
O=[N+]([O-])c1ccc(-c2cnc(SC(c3ccccc3)c3ccccc3)[nH]2)cc1	Tau FP inhib inconclusive, Tau fluor cs 4µM[quencher], Tau ThT inhib inconclusive
CCc1nnc(NC(=O)c2sc3nc4c(cc3c2N)CCCCC4)s1	Tau ThT inhib 1.4µM
CCN1C(=O)[C@H]2[C@H]3[C@H](O)[C@H](O)C/C(=N/OC[C@@H](O)COCc4ccco4)[C@@H]3CC[C@@H]2C1=O	none (no result: USP1-UAF1 inh)
O=C(N/N=C\c1ccc(O)c([N+](=O)[O-])c1)C1COc2ccccc2O1 (stereo not drawn)	Tau FP inhib inconclusive, Tau ThT inhib 10µM
CCN(Cc1ccccc1)c1ccc(/C=N/NS(=O)(=O)c2ccc(C)c([N+](=O)[O-])c2)cc1	Tau FP inhib inconclusive, Tau fluor cs 7.1µM[quencher], Tau ThT inhib inconclusive
COc1ccc(CCNC(=O)CSCc2nc(-c3ccc(OC)c(OC)c3)oc2C)cc1OC	none (no result: Coupling enz)
CCOCCCn1c(SCC(=O)OCC)nc2c(sc3ccccc32)c1=O	none (no result: Coupling enz)
CC(C)C1Nc2ccc(S(N)(=O)=O)cc2C2C=CCC21 (stereo not drawn)	Tau FP inhib inconclusive, Tau fluor cs inconclusive, Tau ThT inhib 20µM
CC(=O)c1ccc(NC(=O)CSc2nnc(-c3ccncc3)n2-c2ccccc2)cc1	none (no result: Coupling enz)
O=C(Oc1cccc2c(O)cccc12)c1ccco1	none (no result: Tau FP inhib, Tau fluor cs, Tau ThT inhib, Coupling enz)
O=[N+]([O-])c1nn(-c2ccc3c(c2)OCCO3)n(O)c1=Nc1ccccc1	none

Screens as filed in PubChem BioAssay.
